Experimental data: PubChem BioAssay (NCATS)
Records with an inconclusive call do not appear. The source made the active and inactive calls. Calls come from the whole dose curve; as a rule, active = well fitted inhibition curve with a large enough effect; inconclusive = small, poorly fitted or top-dose-only effect; inactive = flat fitted curve, though single readings scatter. *1 amine or outer side, *2 acyl side, *3 side chain or, on linkers, in order; H or OH if unused. Where a SMILES comes first, the peptide text is derived from it. Bridges are numbered along the chain shown (N, C = ends). X6 = O=C(CCC[*:2])[*:1]

Key:
CRL-7250 = normal cell line; assay: Cytotoxic Profiling of Annotated Libraries Using Quantitative High-Throughput Screening (AID 1296008); conditions: Five cell lines viability, CellTiter-Glo ATP luminescence, 48-72 h; max response: stronger effect = lower value; for max response: % is set by controls: 0 for no effect and ±100 for the full control effect
Procedure, shortened: (§1)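 Compounds were pin-transferred onto cells and incubated 48 or 72 hr at 37 degree Celsius, 95% humidity. CellTiter-Glo was added, plates sat 10 min at room temperature, then ATP-coupled luminescence was imaged as the viability read-out.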

HEK293 = assay: as above; conditions: Five cell lines viability, CellTiter-Glo ATP luminescence, 48-72 h; max response: stronger effect = lower value
Procedure, shortened: as §1

HaCat = assay: as above; conditions: Five cell lines viability, CellTiter-Glo ATP luminescence, 48-72 h; max response: stronger effect = lower value
Procedure, shortened: as §1

KB-3-1 = assay: as above; conditions: Five cell lines viability, CellTiter-Glo ATP luminescence, 48-72 h; max response: stronger effect = lower value
Procedure, shortened: as §1

NIH3T3 = assay: as above; conditions: Five cell lines viability, CellTiter-Glo ATP luminescence, 48-72 h; max response: stronger effect = lower value
Procedure, shortened: as §1

HEK293T = assay: qHTS assay to identify novel small-molecules to repurpose for Merkel cell carcinoma treatment (AID 1296009); conditions: MCC and control cell lines, CellTiter-Glo viability, 72 h; series mostly up to 44.8 µM
Procedure, shortened: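 Viability readout: ATP luminescence (CellTiter-Glo) after 72 hr drug exposure at 37 degree celsius. Dose-response format was 8 points for NPC and 11 points for MIPE; data normalized to in-plate controls.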
Note: nearly all actives have a fitted effect of over 60% in size.

C[C@@H]1O[C@@H](O[C@H]2[C@H](O)[C@@H](O)[C@H](OC[C@H]3O[C@@H](OC(=O)[C@]45CCC(C)(C)C[C@H]4C4=CCC6[C@@]7(C)C[C@H](O)[C@H](O[C@@H]8O[C@H](CO)[C@@H](O)[C@H](O)[C@H]8O)[C@@](C)(C(=O)O)C7CC[C@@]6(C)[C@]4(C)CC5)[C@H](O[C@@H]4O[C@H](CO)[C@@H](O)[C@H](O)[C@H]4O)[C@@H](O)[C@@H]3O)O[C@@H]2CO)[C@H](O)[C@H](O)[C@H]1O (stereo not given in full)
inactive: max response (CRL-7250) 2.51% | outcome (HEK293) | max response (HaCat) 4.68% | max response (KB-3-1) 7.15% | max response (NIH3T3) 3.41% | outcome (HEK293T) inactive [at 9.27 µM]

OC1COC(OCC2OC(OCCc3ccccc3)C(O)C(O)C2O)C(O)C1O (stereo not given)
inactive: outcome (CRL-7250) | outcome (HEK293) | max response (HaCat) -7.45% | outcome (KB-3-1) | outcome (NIH3T3) | Potency (HEK293T)

COC(=O)[C@@H]1C2CC3c4[nH]c5ccccc5c4CCN3CC2CC[C@@H]1O (stereo not given in full)
inactive: outcome (CRL-7250) | outcome (HEK293) | max response (HaCat) -0.215% | max response (KB-3-1) 6.91% | outcome (NIH3T3) | Potency (HEK293T)

OC[C@H]1O[C@@H](Oc2ccc(O)c3cccc(O)c23)[C@H](O)[C@@H](O)[C@@H]1O
inactive: outcome (CRL-7250) | outcome (HEK293) | max response (HaCat) -1.01% | max response (KB-3-1) 3.57% | outcome (NIH3T3) | Potency (HEK293T)

CC(=O)O[C@@]1(C)C[C@@H](O)[C@]2(O)C=CO[C@@H](O[C@@H]3O[C@H](CO)[C@@H](O)[C@H](O)[C@H]3O)[C@@H]21
inactive: max response (CRL-7250) -0.355% | outcome (HEK293) | max response (HaCat) 3.46% | outcome (KB-3-1) | outcome (NIH3T3) | Potency (HEK293T)

COC(=O)[C@]12C(=O)C(C)=C(O)[C@@]1(C)C(C)=CC1[C@@]34CC[C@@H](OC(C)=O)C(C)(C)C3[C@H](C[C@]12C)OC4=O (stereo not given in full)
inactive: max response (CRL-7250) 4.87% | outcome (HEK293) | max response (HaCat) -9.29% | max response (KB-3-1) 1.77% | max response (NIH3T3) 4.25% | Potency (HEK293T)

C=C1CC2C3(C)C(O)CC(=O)C(C)(C)C3C(OC(C)=O)C(OC(C)=O)C2(C)C2C(=O)OC(C)(C(=O)OC)C(=O)C12C (stereo not given)
inactive: outcome (CRL-7250) | outcome (HEK293) | max response (HaCat) 3.78% | max response (KB-3-1) 5.29% | outcome (NIH3T3) | Potency (HEK293T)

CCNC(=O)[C@@H]1CCCN1C(=O)[C@H](CCCN=C(N)N)NC(=O)[C@H](CC(C)C)NC(=O)[C@@H](C)NC(=O)[C@H](Cc1ccc(O)cc1)NC(=O)[C@H](CO)NC(=O)[C@H](Cc1c[nH]c2ccccc12)NC(=O)[C@H](Cc1cnc[nH]1)NC(=O)[C@@H]1CCC(=O)N1
inactive: outcome (CRL-7250) | outcome (HEK293) | max response (HaCat) -3.68% | max response (KB-3-1) 8.19% | max response (NIH3T3) -1.38% | Potency (HEK293T)

Cc1ccc(Sc2cncc3sc(C(N)=O)cc23)cc1
inactive: outcome (CRL-7250) | outcome (HEK293) | max response (HaCat) -4.86% | outcome (KB-3-1) | outcome (NIH3T3) | Potency (HEK293T)

C/C(=C\CO)CC/C=C(\C)C(=O)O[C@H]1[C@H](OC2OC=C(C(=O)O)C3CCC(C)(O)C23)O[C@H](CO)[C@@H](O)[C@@H]1O (stereo not given in full)
inactive: max response (CRL-7250) -10.5% | outcome (HEK293) | max response (HaCat) 1.01% | outcome (KB-3-1) | max response (NIH3T3) 0.631% | Potency (HEK293T)

CC(=O)c1c(O)cc2c(c1C)C(=O)CC(O)C2 (stereo not given)
inactive: max response (CRL-7250) 4.51% | outcome (HEK293) | max response (HaCat) 1.58% | max response (KB-3-1) 9.72% | max response (NIH3T3) 1.74% | Potency (HEK293T)

CC1(C)CCCC2(C)C(CO)C3CCC2C31 (stereo not given)
inactive: max response (CRL-7250) -0.786% | outcome (HEK293) | max response (HaCat) 0.929% | outcome (KB-3-1) | outcome (NIH3T3) | Potency (HEK293T)

O=C(CCO[C@@H]1O[C@H](CO)[C@@H](O)[C@H](O)[C@H]1O)c1ccc(O)cc1
inactive: max response (CRL-7250) 3.35% | outcome (HEK293) | max response (HaCat) -12% | outcome (KB-3-1) | max response (NIH3T3) -1.69% | Potency (HEK293T)

COc1cc(/C=C/C(=O)O[C@H]2[C@H](OC(=O)/C=C/c3cc(OC)c(O)c(OC)c3)O[C@H](CO[C@@H]3O[C@H](CO)[C@@H](O)[C@H](O)[C@H]3O)[C@@H](O)[C@@H]2O)ccc1O
inactive: outcome (CRL-7250) | outcome (HEK293) | max response (HaCat) -26% | max response (KB-3-1) 7.55% | max response (NIH3T3) -14.9% | Potency (HEK293T)

CCCn1cnc2c(NCc3ccccc3)nc(N[C@H](CC)CO)nc21
inactive: max response (CRL-7250) -7.86% | outcome (HEK293) | max response (HaCat) 0.198% | outcome (KB-3-1) | outcome (NIH3T3) | Potency (HEK293T)

CC[C@H](C)/C=C(C)/C=C/C(=O)Cc1cc(O)c(C)c(O)c1C=O
inactive: max response (CRL-7250) -3.98% | outcome (HEK293) | max response (HaCat) 4.71% | max response (KB-3-1) 7.23% | max response (NIH3T3) 3.96% | Potency (HEK293T)

CC1C/C=C/C=C\CCCCC(O)C/C=C/C(=O)O1 (stereo not given)
inactive: max response (CRL-7250) 4.17% | outcome (HEK293) | max response (HaCat) -3.25% | max response (KB-3-1) 1.87% | outcome (NIH3T3) | Potency (HEK293T)

N#CC1C(=O)Nc2scc(-c3ccc(-c4ccccc4O)cc3)c2C1=O (stereo not given)
inactive: max response (CRL-7250) -4.61% | outcome (HEK293) | max response (HaCat) 1.11% | outcome (KB-3-1) | outcome (NIH3T3) | Potency (HEK293T)

N#CCc1ccc(O)cc1O[C@@H]1O[C@H](CO)[C@@H](O)[C@H](O)[C@H]1O
inactive: outcome (CRL-7250) | outcome (HEK293) | max response (HaCat) -21.9% | max response (KB-3-1) -0.902% | outcome (NIH3T3) | Potency (HEK293T)

CC[C@H](C)[C@@H]1NC(=O)[C@H](Cc2ccc(OC)cc2)NC(=O)CCCSC[C@@H](C(=O)N2CCC[C@H]2C(=O)N[C@@H](CC(C)C)C(=O)NCC(N)=O)NC(=O)[C@H](CC(N)=O)NC(=O)[C@H](CCC(N)=O)NC1=O (Y(Me)IQNCPLG-NH2; linker N-5 via X6)
inactive: max response (CRL-7250) -0.379% | outcome (HEK293) | max response (HaCat) -67.2% | outcome (KB-3-1) | outcome (NIH3T3) | Potency (HEK293T)

CC1(C)O[C@@]2(C)CC[C@@H]1C[C@@H]2OC1OC(CO)C(O)C(O)C1O (stereo not given in full)
inactive: outcome (CRL-7250) | outcome (HEK293) | max response (HaCat) -5.55% | outcome (KB-3-1) | max response (NIH3T3) -8.31% | Potency (HEK293T)

Nc1nc(CC(=O)Nc2ccc(CCNCC(O)c3ccccc3)cc2)cs1 (stereo not given)
inactive: max response (CRL-7250) 2.98% | outcome (HEK293) | max response (HaCat) -9.93% | outcome (KB-3-1) | outcome (NIH3T3) | Potency (HEK293T)

CCC(C)(O)C(O)C(=O)OCc1ccc(O[C@@H]2O[C@H](CO)[C@@H](O)[C@H](O)[C@H]2O)cc1 (stereo not given in full)
inactive: max response (CRL-7250) -2.71% | outcome (HEK293) | max response (HaCat) -0.484% | outcome (KB-3-1) | max response (NIH3T3) -0.787% | Potency (HEK293T)

C=C1CCC2[C@@](C)(C=O)CCC[C@]2(C)[C@H]1CC/C(C)=C/CO (stereo not given in full)
inactive: outcome (CRL-7250) | outcome (HEK293) | max response (HaCat) 3.6% | max response (KB-3-1) 7.89% | max response (NIH3T3) 1.05% | Potency (HEK293T)

COC1CC(=O)C23C(=O)NC(CC(C)C)C2C(C)C(C)=CC3/C=C(\C)CCC1O (stereo not given)
inactive: outcome (CRL-7250) | outcome (HEK293) | max response (HaCat) -17.4% | max response (KB-3-1) 0.905% | max response (NIH3T3) -0.706% | Potency (HEK293T)
